A short description of test [1]: ATG_XTT_Cytotoxicity: Cytotoxicity Assessment in the Attagene TRANS-FACTORIAL HepG2 Assay (AID 2283584).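 On AC50: XTT signal for cell number as viability in transfected HepG2 cells; cells exposed to compound for 24 h before reading; active means loss of viability signal versus DMSO baseline.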 The essentials:
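HepG2 cells transiently transfected with GAL4-UAS multiple reporter units, dosed 24 h; cytotoxicity read by XTT as loss of signal versus DMSO baseline.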

A short description of test [2]: TOX21_p53_BLA_p2_viability: Viability Assessment in the Tox21 HCT-116 p53 Agonism Beta-lactamase Assay, Phase 2 (AID 2283591).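 Further: compound exposure lasted 16 h at 37 °C; actives lower the ATP signal meaning cytotoxicity.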 The essentials: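 HCT-116 p53-bla cells (4000/well) rested 5 h at 37C, then received compounds in DMSO (217-fold dilution) for 16 h at 37C, 5% CO2. After the CCF4 read, CellTiter-Glo was added; ATP luminescence was read after 30 min at room temperature.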

Test [3] addresses Cellular tumor antigen p53 (Homo sapiens) (UniProt P04637). The experiment in a line: TOX21_p53_BLA_p2_ratio: Tox21 HCT-116 p53 Agonism Beta-lactamase Assay, Ratio, Phase 2 (AID 2283592). In a few lines: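 HCT-116 cells with p53-responsive beta-lactamase reporter, 4000 cells/well, preincubated 5 h, then compound in DMSO (217-fold dilution) for 16 h at 37C. CCF4-AM substrate 2 h at room temperature; 460/530 nm emission ratio fitted upward versus DMSO.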

Test [4] can be described thus: TOX21_p53_BLA_p3_viability: Viability Assessment in the Tox21 HCT-116 p53 Agonism Beta-lactamase Assay, Phase 3 (AID 2283593).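 Further: cells exposed to compound for 16 h before reading.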 In a few lines: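 HCT-116 cells (4000/well) rested 5 h at 37C, then got DMSO compounds by pin tool (217-fold dilution) for 16 h at 37C, 5% CO2. After the bla read, CellTiter-Glo was added and luminescence read at 30 min, room temperature.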

Test [5] concerns the target Cellular tumor antigen p53 (Homo sapiens) (UniProt P04637). In words: TOX21_p53_BLA_p3_ratio: Tox21 HCT-116 p53 Agonism Beta-lactamase Assay, Ratio, Phase 3 (AID 2283596). In a few lines: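 HCT116 p53-bla cells (4000/well) given compound in DMSO (217-fold dilution) after 5 h, incubated 16 h at 37C. CCF4-AM substrate 2 h at room temperature; 460/530 nm emission ratio, gain fitted against DMSO.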

Test [6] is described as follows: TOX21_p53_BLA_p4_viability: Viability Assessment in the Tox21 HCT-116 p53 Agonism Beta-lactamase Assay, Phase 4 (AID 2283597).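 Further: hits lower the luminescence signal meaning cytotoxicity.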 In a few lines: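 HCT-116 p53-bla cells, 4000/well, dosed after 5 h attachment and incubated 16 h at 37 °C, 5% CO2. Viability from CellTiter-Glo ATP luminescence after 30 min at room temperature, taken after the beta-lactamase read; loss of signal indicates cytotoxicity.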

The target of test [7] is Cellular tumor antigen p53 (Homo sapiens) (UniProt P04637). The experiment in a line: TOX21_p53_BLA_p5_ratio: Tox21 HCT-116 p53 Agonism Beta-lactamase Assay, Ratio, Phase 5 (AID 2283599). The essentials: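 HCT-116 cells carrying a p53-inducible beta-lactamase reporter were seeded at 4000 cells/well and dosed after 5 h with compound in DMSO (217-fold dilution). After 16 h at 37C, CCF4-AM substrate was added for 2 h, and the 460/530 nm emission ratio was scored as gain-of-signal versus DMSO.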
Chain of Cellular tumor antigen p53 (Homo sapiens) (P04637 whole entry, looked up): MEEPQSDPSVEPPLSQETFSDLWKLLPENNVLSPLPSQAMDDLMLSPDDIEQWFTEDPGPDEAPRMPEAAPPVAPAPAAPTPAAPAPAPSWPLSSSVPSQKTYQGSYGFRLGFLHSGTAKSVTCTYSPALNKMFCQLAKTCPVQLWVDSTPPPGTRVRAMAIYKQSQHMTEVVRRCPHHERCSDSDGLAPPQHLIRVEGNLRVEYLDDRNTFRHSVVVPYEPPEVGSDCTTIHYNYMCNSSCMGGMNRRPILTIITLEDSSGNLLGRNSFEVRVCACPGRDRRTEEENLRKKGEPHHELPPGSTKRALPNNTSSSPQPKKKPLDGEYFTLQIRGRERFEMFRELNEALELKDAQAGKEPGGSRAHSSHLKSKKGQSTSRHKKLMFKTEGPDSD

Test [8] is described as follows: TOX21_p53_BLA_p5_viability: Viability Assessment in the Tox21 HCT-116 p53 Agonism Beta-lactamase Assay, Phase 5 (AID 2283600). In a few lines: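 HCT-116 p53 beta-lactamase reporter cells, 4000/well, were exposed to compound (pin transfer, 217-fold dilution) for 16 hours at 37C. Cellular ATP was read by CellTiter-Glo luminescence after 30 min at room temperature.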

Test [9] deals with Cellular tumor antigen p53 (Homo sapiens) (UniProt P04637). The experiment in a line: TOX21_p53_BLA_p4_ratio: Tox21 HCT-116 p53 Agonism Beta-lactamase Assay, Ratio, Phase 4 (AID 2283601). The essentials: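 HCT116 cells carrying an inducible beta-lactamase reporter were plated at 4000 cells/well, rested 5 h, then exposed to compounds in DMSO (217-fold dilution) for 16 h at 37C. CCF4-AM substrate was loaded 2 h at room temperature; 460/530 nm emission ratio scored gain-of-signal versus DMSO.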

“And” between values parts separate entries of the source, which are not always exact repeats. Equal values may be shown once. Inconclusive results are not listed. Some compounds were tested as several samples or in several runs, with calls that do not always agree. The source made the active and inactive calls. How the source made its calls: active means hit-call score of the fitted dose curve at least 0.9, where 1 is the maximum; inconclusive means response in the unintended direction; inactive means score below 0.9.

Consider `Clc1ccc(C2(Cn3cncn3)CC(Br)CO2)c(Cl)c1` (stereo unspecified), for which the compound was called inactive in test [1], in [2], in test [4], in [5], in test [6] and in [7]. The call in test [8] and in test [9] was inactive. Further, the concentration at half-maximal activity (AC50) in test [3] is 69.2 µM (active).
Take `CC(C)CCCCCCOC(=O)c1ccccc1C(=O)OCCCCCCC(C)C`: the result in test [1], in [2], in test [3] and in [6] was inactive.
Consider `COS(=O)(=O)c1ccc(C)cc1`, for which, in [1], the call was inactive.
Turning to `C[C@H]1O[C@@H](O[C@H]2[C@@H](O)C[C@H](O[C@H]3[C@@H](O)C[C@H](O[C@H]4CC[C@@]5(C)[C@H](CC[C@@H]6[C@@H]5CC[C@]5(C)[C@@H](C7=CC(=O)OC7)CC[C@]65O)C4)O[C@@H]3C)O[C@@H]2C)C[C@H](O)[C@@H]1O`, the result in [1], in [3], in test [7], in test [8] and in test [9] was inactive. For the same compound, the concentration at half-maximal activity (AC50) in test [2] is 35.6 nM (active) and 51.1 nM (active); in test [4], 30 nM (active) and 51.3 nM (active); in [6], 40.5 nM (active) and 66.7 nM (active); in test [8], 0.028 µM (active).
Turning to `CN(C)P(=O)(N(C)C)N(C)C`, the compound was classed as inactive in test [1], in test [2], in test [3], in [5], in [6] and in [7]. The compound was classed as inactive in test [8] and in test [9].
Regarding `O=[N+]([O-])c1c(Cl)c(Cl)cc(Cl)c1Cl`, the call in [1], in test [2], in test [3], in test [4], in test [5] and in test [6] was inactive. The result in [7], in test [8] and in [9] was inactive.
In the case of `COC(=O)c1sccc1S(=O)(=O)NC(=O)Nc1nc(C)nc(OC)n1`, the compound was called inactive in [1], in test [2], in [3], in [4], in test [5] and in test [6]. The outcome in [7], in test [8] and in test [9] was inactive.
For the compound `COc1cc2c(cc1OC)[C@@]13CCN4CC5=CCO[C@H]6CC(=O)N2[C@H]1[C@H]6[C@H]5C[C@H]43`, the call in test [1], in test [2], in test [3], in test [4], in [5] and in [6] was inactive. The result in test [7], in [8] and in [9] was inactive.
Regarding `BrCCBr`, the compound was classed as inactive in test [1], in test [2], in [3], in test [4], in test [5] and in [8]. Moreover, in [9], the result was inactive.
On to `COc1ccc(OC)c(C=O)c1`, for which, in test [1], the outcome was inactive.
Turning to `ClCc1ccccn1`, the result in test [1], in [2], in [3], in [6], in [7] and in test [8] was inactive. In addition, the result in [9] was inactive.
For `CC(C)C1CCC(Cc2ccc(Cl)cc2)C1(O)Cn1cncn1` (stereo unspecified), the concentration at half-maximal activity (AC50) in test [1] is 33.2 µM (active); in [2], 53.1 µM (active); in [3] it was 67.8 µM (active); in test [4], 45.7 µM (active); in [5], 85.6 µM (active); in [6], 45.7 µM (active). Moreover, the AC50 in [7] was 82.8 µM (active); in test [8], 71.1 µM (active); in [9], 88.7 µM (active). In test [1], the outcome was inactive.
As to `O=Cc1cccc(Oc2ccccc2)c1`, in test [1], the result was inactive.
As for `C(=NC1CCCCC1)=NC1CCCCC1`, the result in test [1], in test [2], in test [3], in [7], in test [8] and in [9] was inactive. Further, the AC50 in test [4] is 17.7 µM (active) and 30.7 µM (active).
In the case of `Cc1cc(Cl)ccc1O[C@H](C)C(=O)O`, in test [1], the call was inactive.
The same measure, in the same setting: the same measure for `CC(=O)C=C(C)C`: “inactive”.
`COP(=S)(OC)Oc1ccc(S(=O)(=O)N(C)C)cc1`: the outcome in [1], in test [2], in [3], in test [4], in test [5] and in test [6] was inactive. The outcome in test [7], in test [8] and in [9] was inactive.
With `C[C@@H](Oc1ccc(Cl)cc1Cl)C(=O)O`, the call in test [1] was inactive.
The same measure, in the same setting: the result for `CN(CCCC(=O)c1cccnc1)N=O` reads “inactive”.
Consider `CCC[CH2][Sn]([CH2]CCC)([CH2]CCC)[O]C(=O)c1ccccc1`, for which the AC50 in test [1] was 0.906 µM (active); in [2], 0.93 µM (active); in test [3] it was 23.9 µM (active); in test [4], 2.09 µM (active); in [6] it was 0.953 µM (active); in [7], 24.7 µM (active). The AC50 in test [8] is 1.77 µM (active); in test [9], 27.2 µM (active).
As for `CCC(C)c1cccc(C(C)CC)c1O` (stereo unspecified), the result in [1], in test [2], in test [3], in test [4], in [6] and in test [7] was inactive. Besides, the result in [9] was inactive.
`C=CCc1ccc(OC)cc1`: the result in [1] was inactive.
For `C[C@H]1CCCC(=O)CCC/C=C/c2cc(O)cc(O)c2C(=O)O1`, the result in [1], in [2], in test [3], in test [4], in test [6] and in test [7] was inactive. Moreover, the compound was called inactive in test [8]. Moreover, the concentration at half-maximal activity (AC50) was 11.7 µM (active) in [3]; 11.7 µM (active) in test [7]; 8.07 µM (active) and 12.3 µM (active) in [9].
As to `CCCCOCCOC(C)=O`, the compound was classed as inactive in test [1], in test [2], in [3], in test [4], in [5] and in test [6]. The result in test [7] and in [9] was inactive.
As for `Fc1ccc(C2(Cn3cncn3)OC2c2ccccc2Cl)cc1` (stereo unspecified), the outcome in test [1] was inactive.
Consider `CCc1ccccc1N`, for which, in test [1], the outcome was inactive.
Turning to `CNC`, the outcome in [1], in [2], in test [3], in [4], in test [5] and in test [6] was inactive. Moreover, the result in test [7], in [8] and in [9] was inactive.
Regarding `O=C1CCCN1`, the result in test [1] was inactive.
With `CC(Br)C(=O)O` (stereo unspecified), the result in [1], in test [2], in test [3], in test [4], in [5] and in test [6] was inactive. The outcome in test [7], in test [8] and in [9] was inactive.
In the case of `O=C(O)Cc1ccccc1`, the compound was classed as inactive in test [1].
The same measure, in the same setting: the same measure for `CCN(CC)C(=O)Cl`: “inactive”.
On the same count and under the same terms, the result for `CCOP(=S)(OCC)SCCS(=O)(=O)CC` reads “inactive”.
Still for that read-out and setting: the same measure for `O=CC=O`: “inactive”; for `CC(=[OH+])/C=C(/C)[O-].CC(=[OH+])/C=C(/C)[O-].CC(=[OH+])/C=C(/C)[O-].[Fe]`: “inactive”.
For `CCCCCCCCC(=O)NCc1ccc(O)c(OC)c1`, the outcome in test [1] was inactive.
Same read-out and setting: the result for `ClC1=C(Cl)[C@]2(Cl)[C@@H]3[C@@H](Cl)[C@@H](Cl)C[C@@H]3[C@@]1(Cl)C2(Cl)Cl` reads “inactive”.
`COc1cccc(C=O)c1`: the result in test [1], in test [2], in test [3], in test [4], in test [5] and in test [7] was inactive. The compound was called inactive in [8] and in test [9].
Turning to `CCCCC(CC)CO[N+](=O)[O-]` (stereo unspecified), the compound was classed as inactive in test [1], in test [2], in test [3] and in test [9].
With `COC(=O)Cc1ccccc1`, the compound was classed as inactive in test [1], in test [5] and in test [9].
`CC(C)(c1ccc(OCC2CO2)cc1)c1ccc(OCC2CO2)cc1` (stereo unspecified): the compound was classed as inactive in test [1], in test [3], in test [4], in [7], in test [8] and in test [9]. Also, the AC50 in test [4] is 64.5 µM (active); in test [6], 70.9 µM (active) and 72.2 µM (active); in [7], 87.1 µM (active); in test [9] it was 79.4 µM (active).

The values are drawn from PubChem BioAssay (EPA / NIEHS).
